Assay results reported in PubChem BioAssay (NCATS).
Records with an inconclusive call do not appear. Values without a mark were called inactive. The source made the active and inactive calls. The call rests on the fitted dose curve.

Assay: VSVG counterscreen qHTS to identify inhibitors of SARS-CoV-2 cell entry (AID 1645847); further: nearly all actives have a fitted effect of over 65% in size
Conditions: VSV-G pseudotyped particle entry, luciferase; series mostly up to 57.2 µM; activity change, negative = inhibition: at the top concentration
Procedure, shortened: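 HEK293-ACE2 cells (Expi293F stably expressing human ACE2) were pretreated with compound for 1 h at 37 °C, then infected with MLV-based VSV-G pseudotyped particles for 48 h. Luciferase luminescence was normalized to VSV-G PP and bald PP wells.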
On the % scale 0 is the no-effect control and ±100 the full control effect; potency means the concentration at half of the fitted maximal effect.

Row | SMILES | Potency | activity change, negative = inhibition [%]
1 | O=C(CCCN1CCN(c2ccc(F)cc2)CC1)NC1c2ccccc2CSc2ccccc21 (centres undefined) | 1.71 µM (active) | –
2 | COC(=O)Nc1nc2ccc(S(=O)c3ccccc3)cc2[nH]1 (centres undefined) | 24.1 µM (active) | –
3 | O=C1NC2CCCCN2C12CCN(CCCN1c3ccccc3CCc3ccc(Cl)cc31)CC2 (centres undefined) | 21.5 µM (active) | –
4 | O=C(Nc1ccccc1)OCC(CN1CCCCC1)OC(=O)Nc1ccccc1 (centres undefined) | – | 0.829
5 | CC(=O)c1ccc2c(c1)N(CCCN1CCC(CCO)CC1)c1ccccc1S2 | 7.08 µM (active) | –
6 | CC(C(O)c1ccccc1)N(C)CCOC(c1ccccc1)c1ccccc1 (centres undefined) | 21.5 µM (active) | –
7 | COCCOC(=O)C1=C(C)NC(C)=C(C(=O)OC/C=C/c2ccccc2)C1c1cccc([N+](=O)[O-])c1 (centres undefined) | 21.5 µM (active) | –
8 | CCCOc1ccc2nc(NC(=O)OC)[nH]c2c1 | 0.607 µM (active) | –
9 | CC1=CC(=O)c2ccccc2C1=O | 6.81 µM (active) | –
